# Bioassay records: PubChem BioAssay, Broad Institute
# Rows were chosen to be rich in hits. Some 3.9% of all compounds tested hit in one or more screens of this group.
# Glyco luc inh – N-linked glycosylation inhibition; D54 ERlucT glycosylation luciferase reporter, 24 h; percent of 100 nM tunicamycin response; reporter increase, % at 12.5 µM; 360,000 compounds, 0.23% hits;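 active means mean luciferase reporter signal, scaled so untreated is 0 and the glycosylation-blocking control 100, at or above a set limit in every replicate; inconclusive means mean reaches the limit but not every replicate does; inactive means mean below the limit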;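 further: luciferase carries N-glycosylation sites so blocking glycosylation raises the light; 0% = median of neutral control wells and 100% = median of 100 nM tunicamycin wells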
# CDK5 inh – inhibitors of human CDK5/p35 kinase | 330,000 compounds, 0.01% hits | AID 488839 | inhibition, % at 10 µM | Q00535+Q15078 | Recombinant CDK5/p35, ADP-Glo luminescence, 60 min;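 active means highest replicate inhibition of at least 50% and at least 75% of replicates reaching 50%; inconclusive means only one of the two criteria met; inactive means both criteria failed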;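 further: plate controls were DMSO neutral control for no effect and GW8510 at 10 µM for full effect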
# Target sequence (Q00535 whole entry, looked up): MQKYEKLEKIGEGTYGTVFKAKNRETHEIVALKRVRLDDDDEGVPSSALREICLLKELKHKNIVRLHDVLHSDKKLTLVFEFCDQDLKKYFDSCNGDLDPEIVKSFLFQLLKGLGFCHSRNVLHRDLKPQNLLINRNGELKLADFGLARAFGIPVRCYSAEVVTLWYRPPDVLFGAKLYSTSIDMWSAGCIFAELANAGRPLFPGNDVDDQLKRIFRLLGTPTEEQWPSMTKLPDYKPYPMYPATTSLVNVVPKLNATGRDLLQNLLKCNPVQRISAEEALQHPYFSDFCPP
# Target sequence (Q15078 whole entry, looked up): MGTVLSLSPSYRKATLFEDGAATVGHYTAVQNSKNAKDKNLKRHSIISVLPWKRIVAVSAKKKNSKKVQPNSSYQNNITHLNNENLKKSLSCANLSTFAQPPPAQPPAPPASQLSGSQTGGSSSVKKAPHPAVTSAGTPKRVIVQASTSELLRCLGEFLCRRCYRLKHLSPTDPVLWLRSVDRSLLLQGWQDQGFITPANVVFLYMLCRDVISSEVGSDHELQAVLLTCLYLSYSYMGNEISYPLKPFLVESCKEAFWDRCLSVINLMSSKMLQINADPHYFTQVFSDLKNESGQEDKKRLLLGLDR
# CASP6 VEID inh – inhibitors of human caspase-6; P55212; purified caspase-6, Z-VEID-R110 cleavage fluorescence; 350,000 compounds, 0.53% hits; AID 686996; inhibition, % at 12.5 µM;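 active means mean inhibition across replicates at least about 35%, with every replicate also reaching that limit, limit read from the data; inconclusive means only one of the two criteria met; inactive means neither criterion met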;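 further: 0% = median of neutral control wells and 100% = no fluorescence left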
# Mot1-301 SUMO – blocks SUMOylation pathway, rescuing yeast Mot1-301 growth | growth rescue, % at 18.8 µM | AID 2716 | 320,000 compounds, 1% hits | S. cerevisiae Mot1-301 growth rescue, ATP luminescence, 38.5C; percent above DMSO median, 100 means doubled;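 active means every valid replicate shows activation above 250% relative to neutral control wells; inactive means the rest, any valid replicate at or below 250%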;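 further: OY570 slx delta 5 strain wells were the positive control but not used for scaling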
# ALR H2O2 inh – inhibitors of human sulfhydryl oxidase ALR. P55789. purified ALR, DTT oxidation, H2O2 HRP-luminol luminescence. inhibition, % (test concentration not listed). 290,000 compounds, 3.8% hits. AID 485317;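 active means mean replicate inhibition above about 79%, with every replicate also reaching it, limit read from the data; inconclusive means only one of the two criteria met; inactive means mean below limit and not every replicate reaching it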
# NSD2 HMT inh – NSD2 (human) methyltransferase inhibition; inhibition, % at 12.5 µM; O96028; 310,000 compounds, 0.54% hits; NSD2 peptide methylation, AlphaScreen, 120 min; in the data active means inhibition above about 50%
# An asterisk follows results filed as active; ? = inconclusive; / = not tested or not shown.
SMILES,Glyco luc inh,CDK5 inh,CASP6 VEID inh,Mot1-301 SUMO,ALR H2O2 inh,NSD2 HMT inh
O=C(N/N=C/c1cccc(F)c1)c1c(O)c2c([nH]c1=O)CCCC2,-4,0,/,-2,-8,1
CCCNC1=C(N(C(C)=O)c2cccc(F)c2)C(=O)c2ccccc2C1=O,-23,-1,80*,-3,-124,78*
CC(C)N1C(=O)S/C(=C\c2ccc(-c3ccc(Cl)c(C(=O)O)c3)o2)C1=O,-4,0,18,2,8,1
CCc1c(C)[nH]n(-c2ccc(Oc3ccccc3)c(S(=O)(=O)O)c2)c1=O,0,-4,/,-18,99*,/
O=C(COC(=O)c1cccc(Br)c1)NCc1ccco1,-3,0,65*,15,-1,-7
Cc1ccccc1OCc1nnc(SCC(=O)N2CCc3ccccc32)n1C,1,2,/,-11,-22,-1
O=C(O)CSc1cc(C(=O)c2ccccc2O)cn2c(=O)c3c(-c4ccccc4)csc3nc12,1,-2,39*,6,98*,/
Nc1ccc(N=Nc2ccc(N)cc2)cc1,-6,0,-1,72,98*,4
CCc1ccccc1NC(=O)CSc1ccsc1[N+](=O)[O-],3,2,/,73,18,0
CCC(=O)N1CC2(C1)[C@H](c1ccc(-c3ccccc3C)cc1)[C@H](CO)N2C(C)=O,/,/,1,/,/,/
N/C(=N\O)c1ccccc1N1CCCCC1,3,2,6,12,90*,-2
Oc1ccc(C2C[C@H]3CC[C@@H]2C3)cc1O (some centres undefined),3,1,11,-9,99*,22
CCCCCCCCCCCCN1[C@@H](CC(=O)O)c2cc(C(F)(F)F)ccc2S1(=O)=O,-1,1,26,99,98*,/
COc1ccccc1C(=O)NCC(=O)OCC(=O)c1cccc2ccccc12,1,2,0,321*,24,-8
Oc1ccccc1N1CCN(c2nnnn2-c2ccccc2)CC1,-2,1,4,439*,99*,7
O=c1[nH]c(/C=C\c2cccc(O)c2)nc(O)c1[N+](=O)[O-],3,0,9,102,40,12
FC(F)(F)c1cccc(-n2cc(-c3ccccc3)[nH]c2=S)c1,-2,3,3,-10,0,0
CCCCNC(=O)c1onc(CSc2cccc3ccccc23)c1C(=O)O,2,0,-1,-4,98*,/
C[C@H](CO)N1C[C@H](C)[C@@H](CN(C)C(=O)c2ccccc2)Oc2ncc(C#CC3CC3)cc2C1=O,/,/,-2,/,/,/
CC(C)C#Cc1cnc2c(c1)C(=O)N([C@@H](C)CO)C[C@H](C)[C@H](CN(C)C(=O)c1ccccc1F)O2,/,/,2,/,/,/
Nc1cc(OC(=O)c2ccco2)nn1S(=O)(=O)c1ccc(F)cc1,0,2,/,-12,98*,-2
O=C(/C=C/c1ccccc1[N+](=O)[O-])c1ccc(F)cc1,20,0,5,-6,98*,-2
O=C(CSCc1nc2ccccc2[nH]1)Nc1ccc2ccccc2c1,5,0,/,-6,99*,-4
COc1cccc(C(=O)Nc2ccc3c(c2)OC[C@@H](C)N(C)C[C@@H](C)[C@@H](OC)CN(C)C3=O)c1,/,/,-1,/,/,/
Cc1ccc(S(=O)(=O)Nc2nc(C)c(NC(=O)OCCCl)s2)cc1,2,0,/,-1,98*,2
SMILES,Glyco luc inh,CDK5 inh,CASP6 VEID inh,Mot1-301 SUMO,ALR H2O2 inh,NSD2 HMT inh
O=S(=O)(NC1CCCCC1Nc1ccc(Cl)cc1)c1ccccc1 (centres undefined),-3,-1,2,-9,?,1
C[C@H]1CN([C@@H](C)CO)C(=O)c2cc(NS(=O)(=O)c3ccc(F)cc3)ccc2O[C@H]1CN(C)Cc1ccc(C(F)(F)F)cc1,/,/,1,/,/,/
COc1cc(/C=N/NC(=O)c2ccc(CSc3nc4ccccc4[nH]3)cc2)ccc1O,3,1,-5,-11,99*,4
CNC(=O)C1=C[C@H](c2ccc(C(=O)OC)cc2)C[C@H](OCc2ccc(CO)cc2)O1,/,/,1,/,/,/
C[C@@H]1CN([C@@H](C)CO)C(=O)c2cc(NS(C)(=O)=O)ccc2O[C@@H](C)CCCCO[C@@H]1CN(C)C(=O)Nc1ccccc1,/,/,2,/,/,/
Cn1c(=O)[nH]c(=O)c2c1nc(Br)n2CCCSc1nc2ccccc2o1,4,1,/,-5,98*,-12
CCCC1=NN2C(=N)/C(=C\c3cc(C)n(Cc4ccccc4)c3C)C(=O)N=C2S1,-1,-1,-3,-5,6,-1
Cc1ccc(-c2nc(CS(=O)CC(=O)NCCN3CCCCCC3)c(C)o2)cc1 (centres undefined),3,2,-39,27,98*,8
CCCCc1c(O)nc(SCC(=O)c2ccccc2)[nH]c1=O,5,0,/,-6,99*,-2
S=c1[nH]nc(-c2cccnc2)n1/N=C/C=C/c1ccco1,3,-1,39*,17,14,6
CN(C)S(=O)(=O)c1cc(NC(=O)CN2CCN(c3ccccc3)CC2)ccc1Cl,-2,2,/,0,21,0
CC(C)Oc1ccc(CSC(=N)N)cc1,2,-8,/,/,98*,-1
Oc1ccc(-c2cnns2)c(O)c1,-12,4,15,-14,99*,2
Cc1cc(C(=O)Nc2ccc3c(c2)C(=O)N(C)[C@@H]2CC[C@@H](CC(=O)N[C@@H](C)c4ccccc4)O[C@@H]2CO3)no1,/,/,0,/,/,/
O=C(Cc1ccccc1)Nc1ccc(SC(F)F)cc1,-3,1,-1,20,-6,1
CC1=NN(c2ccccc2)C(=O)/C1=C/C=C/c1ccccc1,12,0,/,-1,1,7
O=C(O)c1cc(N/N=C2/CC(c3ccccc3)Oc3ccccc32)ccc1Cl (centres undefined),-1,-2,/,8,98*,12
Cc1cccnc1NC(=O)C1CCCN1S(=O)(=O)c1ccc(Cl)cc1 (centres undefined),2,2,5,0,-8,0
O=C(NCCCN1CCCC1)c1ccc2c(c1)N(Cc1cccc(Cl)c1)C(=O)c1ccccc1S2(=O)=O,-1,/,65*,/,/,11
O=C1NCCC/C1=N/Nc1cc(F)ccc1F,2,1,0,-13,/,-3
O=C(Nc1cccs1)Nc1ccccc1Cl,-3,-1,/,15,89*,2
Cc1ccc(-c2nnc(Nc3ccc(OCC(N)=O)cc3)c3ccccc23)cc1S(N)(=O)=O,1,3,15,-2,-92,9
CC(=O)NC1=C(NC2CCS(=O)(=O)C2)C(=O)c2ccccc2C1=O (centres undefined),9,-2,/,-10,-18,69*
O=C(C[C@H]1CC[C@H](NC(=O)C2CCOCC2)[C@H](CO)O1)NCc1ccncc1,/,/,2,/,/,/
